As usually defined, the AC50 is the midpoint of the concentration-response curve, whichever way the signal moves.

We go through four compounds from PubChem BioAssay (EPA / NIEHS).

Common to all, as to settings: mRNA level, 48 h; actives raise or lower the signal
Read-out in test [1]: matrix metalloproteinase-10 (MMP10), MMP10 (gene 4319)
The experiment in a line: LTEA_HepaRG_MMP10: Life Technologies and Expression Analysis (LTEA) Assay for matrix metalloproteinase-10 (MMP10) using HepaRG (AID 2283517). The procedure, abridged:
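HepaRG, collagen I, ~100,000 cells/well; serum-free induction medium; 48 h exposure, duplicate, 8-pt half-log to 100 uM, 0.5% DMSO. Readout: TaqMan qRT-PCR, normalized to ACTB/GAPDH/POLR2A; bidirectional fit vs DMSO.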

Read-out in the next test: MYC, MYC (gene 4609)
The test is described as follows: LTEA_HepaRG_MYC: Life Technologies and Expression Analysis (LTEA) Assay for MYC using HepaRG (AID 2283518). The procedure, abridged:
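Differentiated human HepaRG cells, plated 48 h then switched to serum-free induction medium, were exposed in duplicate for 48 h to 8-point half-log series up to 100 uM in 0.5% DMSO. MYC mRNA measured by qRT-PCR, normalized to ACTB/GAPDH/POLR2A.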

Read-out in test [2]: matrix metalloproteinase-3 (MMP3), MMP3 (gene 4314)
The test is described as follows: LTEA_HepaRG_MMP3: Life Technologies and Expression Analysis (LTEA) Assay for matrix metalloproteinase-3 (MMP3) using HepaRG (AID 2283519). The method in brief:
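Differentiated human HepaRG cells, plated 48 h on collagen I, were exposed in duplicate for 48 h in serum-free induction medium to eight half-log concentrations up to 100 uM in 0.5% DMSO. MMP3 mRNA was quantified by TaqMan qRT-PCR, normalised to ACTB, GAPDH and POLR2A.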

Read-out in test [3]: Paternally Expressed 10 (PEG10), PEG10 (gene 23089)
The experiment in a line: LTEA_HepaRG_PEG10: Life Technologies and Expression Analysis (LTEA) Assay for Paternally Expressed 10 (PEG10) using HepaRG (AID 2283520).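 As to AC50: PEG10 transcript by qRT-PCR normalised to ACTB GAPDH and POLR2A.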 The method in brief:
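Chemicals tested on HepaRG cells for 48 h, highest concentration 100 uM. PEG10 expression assessed by qRT-PCR relative to DMSO control.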

Read-out in test [4]: Nuclear factor NF-kappa-B p105 subunit (Homo sapiens) (UniProt P19838)
The experiment in a line: LTEA_HepaRG_NFKB1: Life Technologies and Expression Analysis (LTEA) Assay for Nuclear Factor Kappa B Subunit 1 (NFKB1) using HepaRG (AID 2283521).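 Also: TaqMan qRT-PCR transcript normalised to ACTB GAPDH and POLR2A housekeeping genes.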 The procedure, abridged: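 Differentiated human HepaRG cells were exposed for 48 h in serum-free induction medium to eight concentrations (top 100 uM, half-log steps, 0.5% DMSO), in duplicate. NFKB1 mRNA was measured by TaqMan qRT-PCR, normalized to ACTB/GAPDH/POLR2A, and fitted bidirectionally against DMSO.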

Read-out in test [5]: Protein phosphatase 2A (PPP2R4), PTPA (gene 5524)
The test is described as follows: LTEA_HepaRG_PPP2R4: Life Technologies and Expression Analysis (LTEA) Assay for Protein phosphatase 2A (PPP2R4) using HepaRG (AID 2283522). The method in brief: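 Gene-expression endpoint in HepaRG hepatic cells: 48 h treatment across eight half-log concentrations up to 100 uM in 0.5% DMSO. PPP2R4 mRNA by qRT-PCR, normalized to three endogenous control genes.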

Read-out in test [6]: Phosphatase and tensin (PTEN), PTEN (gene 5728)
The test is described as follows: LTEA_HepaRG_PTEN: Life Technologies and Expression Analysis (LTEA) Assay for Phosphatase and tensin (PTEN) using HepaRG (AID 2283523). The procedure, abridged:
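Differentiated human HepaRG cells, plated 48 h then switched to serum-free induction medium, were exposed in duplicate for 48 h to eight half-log concentrations up to 100 uM in 0.5% DMSO. PTEN mRNA measured by TaqMan qRT-PCR, normalized to ACTB/GAPDH/POLR2A, bidirectional fit versus DMSO.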

Read-out in test [7]: solute carrier (SLC22A1), SLC22A1 (gene 6580)
The experiment in a line: LTEA_HepaRG_SLC22A1: Life Technologies and Expression Analysis (LTEA) Assay for solute carrier (SLC22A1) using HepaRG (AID 2283524). The method in brief: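 Human HepaRG cells were plated 48 h, switched to serum-free induction medium, then exposed in duplicate for 48 h to 8-point half-log series from 100 uM in 0.5% DMSO. SLC22A1 mRNA measured by qRT-PCR, normalized to ACTB/GAPDH/POLR2A, fitted bidirectionally versus DMSO.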

Read-out in test [8]: Pyruvate Dehydrogenase Kinase 4 (PDK4), PDK4 (gene 5166)
The experiment in a line: LTEA_HepaRG_PDK4: Life Technologies and Expression Analysis (LTEA) Assay for Pyruvate Dehydrogenase Kinase 4 (PDK4) using HepaRG (AID 2283525). The method in brief:
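Differentiated human HepaRG cells, pre-cultured 48 h, were exposed in duplicate for 48 h in serum-free induction medium to eight half-log concentrations up to 100 uM in 0.5% DMSO. PDK4 mRNA was quantified by qRT-PCR, normalized to ACTB, GAPDH and POLR2A, bidirectional fitting versus DMSO.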

Read-out in test [9]: NAD(P)H dehydrogenase [quinone] 1 (NQO1), NQO1 (gene 1728)
The experiment in a line: LTEA_HepaRG_NQO1: Life Technologies and Expression Analysis (LTEA) Assay for NAD(P)H dehydrogenase [quinone] 1 (NQO1) using HepaRG (AID 2283526). The method in brief: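 Human HepaRG hepatic cells received chemicals for 48 h in serum-free induction medium with 0.5% DMSO, up to 100 uM. Expression was assessed by TaqMan qRT-PCR against housekeeping controls and fitted bidirectionally against DMSO.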

Read-out in test [10]: Nuclear factor erythroid 2-related factor 2 (Homo sapiens) (UniProt Q16236)
The test is described as follows: LTEA_HepaRG_NFE2L2: Life Technologies and Expression Analysis (LTEA) Assay for Nuclear factor erythroid 2-related factor 2 (NFE2L2) Transcription Factor using HepaRG (AID 2283527).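 As to outcome: TaqMan qRT-PCR transcript level normalised to ACTB GAPDH and POLR2A housekeeping genes.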 The method in brief:
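Differentiated human HepaRG cells in serum-free induction medium were exposed for 48 h to eight concentrations (top 100 uM, half-log dilutions, 0.5% DMSO), in duplicate. NFE2L2 mRNA was quantified by TaqMan qRT-PCR, normalized to ACTB, GAPDH and POLR2A, with bidirectional fitting versus DMSO.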

Read-out in test [11]: Signal transducer and activator of transcription 3 (Homo sapiens) (UniProt P40763)
The experiment in a line: LTEA_HepaRG_STAT3: Life Technologies and Expression Analysis (LTEA) Assay for Signal transducer and activator of transcription (STAT3) using HepaRG (AID 2283529). The method in brief:
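Differentiated human HepaRG cells in serum-free induction medium were exposed in duplicate for 48 h to eight half-log concentrations up to 100 uM in 0.5% DMSO. STAT3 mRNA was quantified by TaqMan qRT-PCR, normalized to ACTB, GAPDH and POLR2A, and fitted bidirectionally against DMSO.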

Read-out in test [12]: solute carrier (SLCO1B1), SLCO1B1 (gene 10599)
The test is described as follows: LTEA_HepaRG_SLCO1B1: Life Technologies and Expression Analysis (LTEA) Assay for solute carrier (SLCO1B1) using HepaRG (AID 2283530). The method in brief:
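Differentiated human HepaRG cells, plated 48 h, switched to serum-free induction medium and exposed in duplicate for 48 h to 8 half-log concentrations (top 100 uM) in 0.5% DMSO. SLCO1B1 mRNA by TaqMan qRT-PCR, normalized to ACTB/GAPDH/POLR2A.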

Read-out in test [13]: sulfotransferase 2A1 (SULT2A1), SULT2A1 (gene 6822)
The test is described as follows: LTEA_HepaRG_SULT2A1: Life Technologies and Expression Analysis (LTEA) Assay for sulfotransferase 2A1 (SULT2A1) using HepaRG (AID 2283531). The procedure, abridged:
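Differentiated human HepaRG cells in serum-free induction medium were exposed for 48 h to eight half-log concentrations (top 100 uM, 0.5% DMSO). SULT2A1 mRNA was measured by qRT-PCR, normalized to ACTB, GAPDH and POLR2A, and fitted bidirectionally against DMSO.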

Read-out in test [14]: Transforming Growth Factor (TGFA), TGFA (gene 7039)
The test is described as follows: LTEA_HepaRG_TGFA: Life Technologies and Expression Analysis (LTEA) Assay for Transforming Growth Factor (TGFA) using HepaRG (AID 2283532). The procedure, abridged:
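Differentiated human HepaRG cells, plated 48 h then switched to serum-free induction medium, were exposed in duplicate for 48 h to 8-point half-log series from 100 uM in 0.5% DMSO. TGFA mRNA measured by qRT-PCR, normalized to ACTB/GAPDH/POLR2A, bidirectional fit versus DMSO.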

Read-out in test [15]: Transforming Growth Factor (TGFB1), TGFB1 (gene 7040)
The test is described as follows: LTEA_HepaRG_TGFB1: Life Technologies and Expression Analysis (LTEA) Assay for Transforming Growth Factor (TGFB1) Transporter using HepaRG (AID 2283533). The procedure, abridged: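 Differentiated human HepaRG cells in serum-free induction medium were exposed in duplicate for 48 h to eight concentrations (top 100 uM, half-log steps, 0.5% DMSO). TGFB1 mRNA was quantified by qRT-PCR, normalized to ACTB, GAPDH, POLR2A, and fitted bidirectionally against DMSO.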

Read-out in another test: TIMP1, TIMP1 (gene 7076)
The test is described as follows: LTEA_HepaRG_TIMP1: Life Technologies and Expression Analysis (LTEA) Assay for TIMP1 using HepaRG (AID 2283534).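 Also: TaqMan qRT-PCR signal normalized to ACTB GAPDH and POLR2A housekeeping genes.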 The procedure, abridged: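 Differentiated human HepaRG cells in serum-free induction medium were exposed 48 h to chemicals (8 half-log concentrations, top 100 uM, 0.5% DMSO). TIMP1 mRNA was quantified by TaqMan qRT-PCR, normalized to ACTB/GAPDH/POLR2A; bidirectional fit versus DMSO.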

Read-out in test [16]: Tumor necrosis factor receptor 1 (TNFRSF1A), TNFRSF1A (gene 7132)
The test is described as follows: LTEA_HepaRG_TNFRSF1A: Life Technologies and Expression Analysis (LTEA) Assay for Tumor necrosis factor receptor 1 (TNFRSF1A) using HepaRG (AID 2283535). The procedure, abridged:
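Differentiated human HepaRG cells were exposed in duplicate for 48 h in serum-free induction medium to eight concentrations (top 100 uM, half-log steps, 0.5% DMSO). TNFRSF1A mRNA was quantified by qRT-PCR, normalized to ACTB, GAPDH and POLR2A, then fitted bidirectionally against DMSO.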

Read-out in test [17]: MicroRNA 122 (MIR122), gene 406906
The experiment in a line: LTEA_HepaRG_MIR122: Life Technologies and Expression Analysis (LTEA) Assay for MicroRNA 122 (MIR122) using HepaRG (AID 2283516). Also: the transcript read is the microRNA miR-122. The procedure, abridged:
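HepaRG, 48 h exposure, 8-pt half-log from 100 uM, 0.5% DMSO; TaqMan qRT-PCR; bidirectional fit vs DMSO.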

Read-out in test [18]: succinate dehydrogenase complex iron sulfur subunit B (SDHB), SDHB (gene 6390)
The test is described as follows: LTEA_HepaRG_SDHB: Life Technologies and Expression Analysis (LTEA) Assay for succinate dehydrogenase complex iron sulfur subunit B (SDHB) using HepaRG (AID 2283528). The procedure, abridged: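 HepaRG, 48 h exposure, 8-pt half-log series from 100 uM in 0.5% DMSO, duplicates. Readout: SDHB mRNA by Fluidigm qRT-PCR vs housekeeping genes; bidirectional fit relative to DMSO.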

The source made the active and inactive calls. The calls were made as follows: active = hit-call score of the fitted dose curve at least 0.9, where 1 is the maximum; inactive = score below 0.9.

Chain of Signal transducer and activator of transcription 3 (Homo sapiens) (P40763 whole entry, looked up): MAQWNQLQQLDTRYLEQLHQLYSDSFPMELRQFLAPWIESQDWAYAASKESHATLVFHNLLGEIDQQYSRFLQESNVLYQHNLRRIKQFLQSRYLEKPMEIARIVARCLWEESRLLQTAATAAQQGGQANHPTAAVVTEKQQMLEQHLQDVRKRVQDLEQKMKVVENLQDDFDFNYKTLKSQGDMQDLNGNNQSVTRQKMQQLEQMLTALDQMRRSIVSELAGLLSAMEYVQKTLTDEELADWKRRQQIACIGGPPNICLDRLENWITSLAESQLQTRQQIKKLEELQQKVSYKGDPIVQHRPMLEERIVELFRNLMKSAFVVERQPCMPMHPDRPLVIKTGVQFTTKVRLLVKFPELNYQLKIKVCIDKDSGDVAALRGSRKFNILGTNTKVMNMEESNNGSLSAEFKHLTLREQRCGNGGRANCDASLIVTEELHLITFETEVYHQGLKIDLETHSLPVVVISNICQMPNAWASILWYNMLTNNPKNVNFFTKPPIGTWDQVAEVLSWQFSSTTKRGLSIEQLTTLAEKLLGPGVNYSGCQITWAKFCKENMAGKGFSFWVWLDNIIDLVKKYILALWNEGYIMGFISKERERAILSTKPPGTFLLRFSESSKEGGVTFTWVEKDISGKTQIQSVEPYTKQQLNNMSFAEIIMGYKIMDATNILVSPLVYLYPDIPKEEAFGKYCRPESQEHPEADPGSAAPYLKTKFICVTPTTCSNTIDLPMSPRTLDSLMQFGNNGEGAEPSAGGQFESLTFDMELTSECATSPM
Chain of Nuclear factor erythroid 2-related factor 2 (Homo sapiens) (Q16236 whole entry, looked up): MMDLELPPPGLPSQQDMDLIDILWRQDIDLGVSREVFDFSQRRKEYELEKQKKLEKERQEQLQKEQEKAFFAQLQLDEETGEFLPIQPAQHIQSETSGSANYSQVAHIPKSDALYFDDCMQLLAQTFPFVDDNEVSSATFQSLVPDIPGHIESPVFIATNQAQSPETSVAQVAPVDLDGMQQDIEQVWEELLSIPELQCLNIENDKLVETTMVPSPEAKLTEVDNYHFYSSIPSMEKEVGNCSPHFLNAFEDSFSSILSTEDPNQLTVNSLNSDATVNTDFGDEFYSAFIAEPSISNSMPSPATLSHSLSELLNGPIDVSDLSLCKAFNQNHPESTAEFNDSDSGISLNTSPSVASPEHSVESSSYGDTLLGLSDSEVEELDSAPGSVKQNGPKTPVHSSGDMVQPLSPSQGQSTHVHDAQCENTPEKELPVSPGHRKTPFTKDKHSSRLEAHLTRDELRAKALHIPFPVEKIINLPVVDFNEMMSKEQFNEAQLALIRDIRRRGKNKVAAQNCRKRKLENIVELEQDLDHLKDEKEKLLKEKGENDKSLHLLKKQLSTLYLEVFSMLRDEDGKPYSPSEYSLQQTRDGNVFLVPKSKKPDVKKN
Chain of Nuclear factor NF-kappa-B p105 subunit (Homo sapiens) (P19838 whole entry, looked up): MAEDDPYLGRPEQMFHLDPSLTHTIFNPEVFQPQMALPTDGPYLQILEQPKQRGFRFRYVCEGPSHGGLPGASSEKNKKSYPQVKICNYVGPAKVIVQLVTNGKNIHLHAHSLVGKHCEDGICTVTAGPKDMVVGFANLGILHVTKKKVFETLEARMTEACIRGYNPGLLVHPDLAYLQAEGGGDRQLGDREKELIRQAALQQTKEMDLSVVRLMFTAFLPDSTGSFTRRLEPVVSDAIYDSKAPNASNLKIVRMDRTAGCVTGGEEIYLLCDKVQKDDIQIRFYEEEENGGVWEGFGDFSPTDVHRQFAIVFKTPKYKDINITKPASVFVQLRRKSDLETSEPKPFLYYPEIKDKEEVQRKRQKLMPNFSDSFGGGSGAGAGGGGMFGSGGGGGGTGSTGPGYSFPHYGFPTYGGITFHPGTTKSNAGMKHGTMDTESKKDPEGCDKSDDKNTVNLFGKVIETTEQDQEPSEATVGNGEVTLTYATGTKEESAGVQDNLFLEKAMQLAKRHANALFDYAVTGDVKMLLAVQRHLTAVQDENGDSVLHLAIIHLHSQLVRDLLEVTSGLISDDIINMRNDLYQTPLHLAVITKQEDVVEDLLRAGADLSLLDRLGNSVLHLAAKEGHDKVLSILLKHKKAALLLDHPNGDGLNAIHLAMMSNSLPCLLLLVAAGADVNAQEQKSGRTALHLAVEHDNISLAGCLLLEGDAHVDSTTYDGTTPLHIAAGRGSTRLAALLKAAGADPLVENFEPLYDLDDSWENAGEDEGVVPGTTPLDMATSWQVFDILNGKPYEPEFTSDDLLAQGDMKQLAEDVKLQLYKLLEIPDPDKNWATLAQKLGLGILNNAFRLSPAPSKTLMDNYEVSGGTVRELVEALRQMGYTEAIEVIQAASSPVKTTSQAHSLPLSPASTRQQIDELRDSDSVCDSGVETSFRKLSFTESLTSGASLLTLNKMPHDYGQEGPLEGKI

Consider `COP(=O)(OC)O/C(C)=C/C(=O)N(C)C`, for which the outcome in test [1] was “inactive”; with MYC, MYC (gene 4609), “inactive”; in test [2] it was “inactive”; in test [3], “inactive”; in [4], “inactive”; in test [5] it was “inactive”. The result in test [6], in test [7], in test [8], in test [9], in [10] and in test [11] was inactive. The outcome in test [12] is “inactive”; in test [13], “inactive”; in [14], “inactive”; in [15], “inactive”; in the test with TIMP1, TIMP1 (gene 7076) it was “inactive”; in test [16] it was “inactive”.
Regarding `COC(=O)NS(=O)(=O)c1ccc(N)cc1`, the outcome was “inactive” in test [17]; “inactive” in [1]; “inactive” in the test with MYC, MYC (gene 4609); “inactive” in test [2]; “inactive” in [3]; “inactive” in [5]. In addition, the compound was called inactive in test [6], in [8], in test [9], in test [10], in [11] and in test [12]. Also, the outcome in test [13] is “inactive”; in test [14], “inactive”; in test [15] it was “inactive”; with TIMP1, TIMP1 (gene 7076) it was “inactive”; in test [16] it was “inactive”.
For the compound `CCC(C)n1c(=O)[nH]c(C)c(Br)c1=O` (configuration not stated), the AC50 in test [17] is 10.4 µM (active); in the test with MYC, MYC (gene 4609), 24.8 µM (active); in test [3], 21.1 µM (active); in [7], 19.2 µM (active); in [8], 50 µM (active); in test [10], 7.04 µM (active). Besides, the AC50 in test [11] is 31.8 µM (active); in [12], 29 µM (active); in test [13], 24.9 µM (active). For the same compound, the compound was classed as inactive in test [1], in test [2], in test [5], in [6], in test [14] and in [15]. Further, the outcome with TIMP1, TIMP1 (gene 7076) is “inactive”; in test [16], “inactive”.
Consider `Nc1cnn(-c2ccccc2)c(=O)c1Cl`, for which the outcome in test [17] is “inactive”; in test [1] it was “inactive”; in the test with MYC, MYC (gene 4609) it was “inactive”; in test [2], “inactive”; in test [3], “inactive”; in test [4], “inactive”. Further, the outcome in test [5], in test [6], in test [7], in test [8], in test [9] and in [10] was inactive. The call in [18], in test [11], in test [12], in test [13], in test [14] and in test [15] was inactive. Also, the outcome with TIMP1, TIMP1 (gene 7076) was “inactive”; in test [16] it was “inactive”.
